Bioassay records from PubChem BioAssay.
Hits are enriched below; roughly 3.7% of the tested compounds scored in any of these assays.
MazF activator = activators of E. coli MazEF toxin-antitoxin RNase; activation, % at 20 µM; 350,000 compounds, 0.32% hits; P0AE70; AID 504720; FAM/BHQ RNA-DNA oligo cleavage fluorescence, 5 h; in the data active = activation above about 50%
Target sequence (P0AE70 whole entry, looked up): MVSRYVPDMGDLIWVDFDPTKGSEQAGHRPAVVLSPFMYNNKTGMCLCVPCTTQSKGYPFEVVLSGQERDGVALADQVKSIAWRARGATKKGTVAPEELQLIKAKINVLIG
BoNT-F LC inh = BoNT F light chain protease inhibition; inhibition, % at 10 µM; AID 588497; 360,000 compounds, 0.22% hits; Multiplex microsphere protease cleavage assay, flow cytometry; in the data active = inhibition above about 35%, passing the limit was not always enough; inconclusive = no clear call, values can overlap the other calls
Autofluor counter = counter-screen for toxin protease inhibitors: compound fluorescence; compound autofluorescence counterscreen, microsphere flow cytometry; active compounds read high; fluorescence intensity (test concentration not listed); 360,000 compounds, 3.1% hits; in the data active = fluorescence intensity above about 16000; inconclusive = no clear call, values can overlap the other calls
BoNT-A LC inh2 = blocks Botulinum neurotoxin A light chain protease; multiplex microsphere protease substrate cleavage, flow cytometry; inhibition, % at 10 µM; 360,000 compounds, 0.17% hits
Anthrax LF prot = inhibitors of Bacillus anthracis lethal factor protease. AID 588501. multiplex microsphere protease cleavage assay, LF. 360,000 compounds, 0.12% hits. inhibition, % at 10 µM
Each line names hits and unclear results; the compound was inactive in the other large screens. Rule as the data show it, unless noted: active = inhibition above about 30%; inconclusive = no clear call, values can overlap the other calls; inactive = below that.

OC(c1ccc(-c2ccccc2)cc1)c1ncc(-c2ccccc2Cl)[nH]1 (centres undefined)	none (no result: MazF activator)
CC(C)Oc1ccc2ccccc2c1CNC[C@H]1O[C@@H](n2ccc(=O)[nH]c2=O)[C@H](O)[C@@H]1O	none (no result: MazF activator)
CCCNC(=O)C(Cc1ccc(F)cc1)NC(=O)c1ccccc1 (centres undefined)	none
Cc1ccc(OCCCC(=O)NCc2ccco2)cc1	Autofluor counter 20751
CC(=O)Cc1nsc(NC(=O)c2cc(-c3ccc(Cl)c(Cl)c3)oc2C)n1	Autofluor counter 23305
CC1Cc2nc(SCC(=O)N3CCCCC3)n(C)c(=O)c2S1 (centres undefined)	none
CCCCNC(=O)CCNS(=O)(=O)c1ccc(Br)cc1	none
CCNC(=O)CN(c1ccc(CC)cc1)S(C)(=O)=O	Autofluor counter 23318, BoNT-A LC inh2 inconclusive
CCc1c(C)sc(NC(=O)c2cc(-c3ccco3)on2)c1C#N	Autofluor counter 23332
COc1ccc(CNC(=O)N[C@@H](CC(C)C)C(=O)O)cc1OC	Autofluor counter inconclusive
Cc1cc(NC(=O)CN2CCN(c3ccccc3O)CC2)no1	Autofluor counter 17083
CN(C)c1ccc(/C=N/N(CCC#N)C2=NS(=O)(=O)c3ccccc32)cc1	MazF activator 140
CN(C)/C(Cn1cncn1)=C1/N=C(c2c(F)cccc2F)OC1=O	none
COc1cccc(-c2nnn(CC(C)=O)n2)c1	none
Cc1cc(Cl)c(S(=O)(=O)NCc2cccnc2)cc1OCC(=O)NC1CCCCC1	none
CC(CNC(=O)CC[C@H]1O[C@@H](n2cnc3c(NC(=O)c4ccccc4)ncnc32)[C@H](O)[C@@H]1O)c1ccccc1 (some centres undefined)	none (no result: MazF activator)
N#CCCSC(=S)C1CCCC1=N (centres undefined)	none
Cc1ccc(CN(CC(=O)NCCc2ccccc2)C(=O)CCCC(=O)Nc2cc(C)on2)cc1	Autofluor counter 17240
COC(=O)/C(=C1/Oc2ccc(C(C)(C)C)cc2S1)C(F)(F)F	none
CCCCNC(=O)C1(C)CCN1C(=O)CSc1ccccc1 (centres undefined)	none (no result: MazF activator)
CCN(CC)CCCN=C(C)c1c(O)n(C2CCCCC2)c(=O)[nH]c1=O	Autofluor counter 16590
c1ccc(CSc2nnc(Cc3ccccc3)o2)cc1	none
COc1ccc(NC(=O)C2CCN(c3nc(C)cc(C)n3)CC2)cc1	none
CC1CCN(S(=O)(=O)c2ccc(NC(=O)Cn3nnc(-c4ccccc4)n3)cc2)CC1	Autofluor counter 19646
CC(Oc1ccc(Cl)cc1Cl)C(=O)NC1CCSC1=O (centres undefined)	Autofluor counter 22259
CC(=O)N1C(C)(C)CC(=NOC(=O)c2ccccc2)CC1(C)C	none
Cc1cccnc1NC(=O)C12CCC(C)(C(=O)O1)C2(C)C (centres undefined)	Autofluor counter 22033
CCOc1ccc(N/C(C)=C/C(=O)c2ccc(C)o2)cc1	none
O=C(c1ccccc1)N1CCN(Cc2ccccc2C(F)(F)F)CC1	none
O=C1NC[C@H](CCCCN2C[C@H](Cc3ccccc3)N(CCC3CCCCC3)C(=O)C2=O)N(CCc2ccc(O)cc2)C1=O	none (no result: MazF activator)
CCNC(=S)N/N=C/c1sc(N2CCCCC2)nc1-c1cccs1	MazF activator 257, BoNT-F LC inh inconclusive, BoNT-A LC inh2 inconclusive, Anthrax LF prot inconclusive
O=C(NC1CCCCC1)C1CCN(C(=O)NCc2ccccc2)CC1	Autofluor counter 16321
CCn1c(CC(=O)Nc2ccc(C)cc2)nnc1SCC(=O)NCCc1ccccc1	Autofluor counter 24526
O=C(Nc1cccc(Cl)c1)N1CCc2ccccc2C1	none (no result: BoNT-F LC inh, Autofluor counter, BoNT-A LC inh2, Anthrax LF prot)
N#Cc1cc2c(nc1SCC(=O)NCc1ccc3c(c1)OCO3)CCCCC2	Autofluor counter 18758
Cc1nc(C(F)(F)F)ccc1C(=O)N1CCC(C)(C(=O)O)C1 (centres undefined)	none (no result: MazF activator)
CCOC(=O)c1c(C)[nH]c(C(=O)COC(=O)c2ccccn2)c1C	Autofluor counter 19471
Cc1ccc(-c2c3c([nH]c(=S)c2C#N)CCCC3)o1	MazF activator 88, Autofluor counter 24820, BoNT-A LC inh2 inconclusive
CC(=O)Oc1ccccc1Cn1c(C)c(C(=O)NCc2ccccc2C(F)(F)F)sc1=O	none (no result: MazF activator)
O=C(NC1CCCCC1)N(CCN1CCOCC1)Cc1cc2cc3c(cc2[nH]c1=O)OCCO3	Autofluor counter 19967
Cc1ccccc1-c1nc(CN2CCC(C(=O)NCCCN3CCCC3)CC2)c(C)o1	Autofluor counter 17690
COc1cccc(-c2cc(C(=O)Nc3ccc(OC)c(OC)c3)no2)c1	Autofluor counter 19835
Cc1cc(Cl)c(S(=O)(=O)NC(C(=O)O)C(C)C)cc1OCC(=O)NC1CCCCC1 (centres undefined)	Autofluor counter 20262, BoNT-A LC inh2 inconclusive
Cc1ccc(NC(=O)C(C)N2C(=O)C3C4CC(C(Br)C4Br)C3C2=O)cc1 (centres undefined)	Autofluor counter 22632
COc1ccc2nc(SCC(=O)Nc3ccccc3C)[nH]c2c1	Autofluor counter 20993
CCOC(=O)C1CCN(Cc2nc(-c3ccc(OC)c(OC)c3)no2)CC1	none
C=CCSc1nc(C)cc(/C=C\c2ccccc2)c1C#N	Autofluor counter 21811, BoNT-A LC inh2 inconclusive
CC(C)NC(=O)NC(=O)COC(=O)Cc1ccsc1	none
CCOc1ccccc1NC(=O)Nc1cccc(NC(C)=O)c1	Autofluor counter inconclusive
Cc1ccc(SC(C)C(=O)Nc2cccc(N(C)S(C)(=O)=O)c2)cc1 (centres undefined)	Autofluor counter 19657
Cc1ccc(-c2nc3ccccc3c(=O)n2-c2cccnc2)cc1	none
COc1ccc(/C=C/C(=O)N(C(C)C)C(C)C)cc1Br	none
O=C(Oc1ccccc1)c1cc(O)c(O)c(O)c1	none (no result: MazF activator)
O=c1ccc2c(-c3ccccc3)c3ccc(O)cc3oc-2c1	BoNT-F LC inh 88, Anthrax LF prot 56 (no result: MazF activator)
Cn1c(=O)[nH]c(=O)c2c1nc(Br)n2CCSc1nc2ccccc2o1	Autofluor counter 22279, BoNT-A LC inh2 inconclusive
CC(C)(C)c1cc(NCCCn2ccnc2)n2ncc(-c3ccc(Cl)cc3)c2n1	Autofluor counter 25531, BoNT-A LC inh2 inconclusive
CC(=O)Nc1cccc(NC(=O)CCCC(=O)O)c1	Autofluor counter 18707, BoNT-A LC inh2 inconclusive
O=C(OCc1ccccc1)N(CCCCN(CCCNCc1ccccc1)C(=O)OCc1ccccc1)CCCNCc1ccccc1	none
Cc1ccc(S(=O)(=O)N(C)C[C@H]2OCc3cnnn3CCCC(=O)N([C@H](C)CO)C[C@H]2C)cc1	none
CC1(C)OCC(N)(CO)CO1	none
